Measured values from paper PMC7862700, “An all-to-all approach to the identification of sequence-specific readers for epigenetic DNA modifications on cytosine”.

Tests used:
Test in all cases: DAPPL (digital affinity profiling via proximity ligation, sequencing); 10 mM Tris-HCl pH 7.5, 50 mM NaCl, 1 mM DTT, 4% glycerol, room temperature, 30 min; GST-TFs on glutathione beads, 16-mer random dsDNA library, 0.1% formaldehyde crosslink after washing; high values mean tight binding
FEV = target: T1, FEV (Homo sapiens, UniProt Q99581 1-238); settings: protein: recombinant; tags: N-terminal GST; dsDNA, one strand shown
T1 sequence: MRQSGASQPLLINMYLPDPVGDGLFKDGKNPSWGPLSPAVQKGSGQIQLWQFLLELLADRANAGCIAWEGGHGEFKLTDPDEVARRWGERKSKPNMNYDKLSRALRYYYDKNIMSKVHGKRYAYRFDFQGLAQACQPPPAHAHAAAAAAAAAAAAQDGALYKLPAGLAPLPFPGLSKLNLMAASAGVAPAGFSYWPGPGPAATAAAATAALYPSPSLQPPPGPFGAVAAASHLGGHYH
Procedure, shortened: (§1)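 Each value of binding signal is a hexamer's read frequency for a factor divided by the same hexamer's frequency in the tag-only sample. Barcoded, bead-captured GST fusions of human transcription factors made in yeast were pooled with that sample and incubated with 200 nmole of a random double-stranded 16-mer DNA library in Tris/NaCl/DTT/glycerol buffer at room temperature for 30 min. Washing, 0.1% formaldehyde crosslinking, proximity ligation, PCR and Illumina NextSeq500 sequencing followed.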

ETV5 = ETV5 (Homo sapiens, UniProt P41161 1-510); settings: protein: recombinant; tags: N-terminal GST; dsDNA, one strand shown
Procedure, shortened: as §1

HSF1 = HSF1 (Homo sapiens, UniProt Q00613 1-529); settings: protein: recombinant; tags: N-terminal GST; chain copies: 3; dsDNA, one strand shown
Procedure, shortened: as §1

SPIC = target: T2, SPIC (Homo sapiens, UniProt Q8N5J4 1-248); settings: protein: recombinant; tags: N-terminal GST; dsDNA, one strand shown
T2 sequence: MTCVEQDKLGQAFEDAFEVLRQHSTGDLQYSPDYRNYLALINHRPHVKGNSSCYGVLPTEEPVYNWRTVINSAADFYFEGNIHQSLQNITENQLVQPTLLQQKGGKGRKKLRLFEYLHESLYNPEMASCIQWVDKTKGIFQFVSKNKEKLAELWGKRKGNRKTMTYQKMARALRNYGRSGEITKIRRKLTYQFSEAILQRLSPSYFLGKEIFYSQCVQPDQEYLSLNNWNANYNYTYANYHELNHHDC
Procedure, shortened: as §1

ELF4 = ELF4 (Homo sapiens, UniProt Q99607 1-663); settings: protein: recombinant; tags: N-terminal GST; dsDNA, one strand shown
Procedure, shortened: as §1

ELK4 = target: T3, ELK4 (Homo sapiens, UniProt P28324-2 1-405); settings: protein: recombinant; tags: N-terminal GST; dsDNA, one strand shown
T3 sequence: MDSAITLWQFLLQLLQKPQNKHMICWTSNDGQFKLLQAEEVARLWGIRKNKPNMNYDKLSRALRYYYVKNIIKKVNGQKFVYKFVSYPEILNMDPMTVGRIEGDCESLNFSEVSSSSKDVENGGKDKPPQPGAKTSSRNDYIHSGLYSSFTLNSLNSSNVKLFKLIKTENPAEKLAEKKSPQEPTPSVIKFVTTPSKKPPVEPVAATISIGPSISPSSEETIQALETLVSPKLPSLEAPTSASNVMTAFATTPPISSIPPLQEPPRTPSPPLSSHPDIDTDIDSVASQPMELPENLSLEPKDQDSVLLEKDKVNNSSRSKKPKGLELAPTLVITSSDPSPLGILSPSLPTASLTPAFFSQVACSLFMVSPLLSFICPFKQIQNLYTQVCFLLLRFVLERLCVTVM
Procedure, shortened: as §1

ETV2 = target: T4, ETV2 (Homo sapiens, UniProt O00321 1-342); settings: protein: recombinant; tags: N-terminal GST; dsDNA, one strand shown
T4 sequence: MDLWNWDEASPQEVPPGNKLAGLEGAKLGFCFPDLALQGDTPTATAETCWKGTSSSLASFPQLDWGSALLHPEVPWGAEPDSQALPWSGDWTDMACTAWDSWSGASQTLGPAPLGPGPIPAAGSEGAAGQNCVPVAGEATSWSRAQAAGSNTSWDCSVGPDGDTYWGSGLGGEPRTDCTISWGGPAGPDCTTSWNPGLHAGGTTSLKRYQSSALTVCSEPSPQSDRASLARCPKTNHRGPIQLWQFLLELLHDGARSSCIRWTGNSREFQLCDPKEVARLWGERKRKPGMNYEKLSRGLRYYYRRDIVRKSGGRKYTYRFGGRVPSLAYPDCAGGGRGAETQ
Procedure, shortened: as §1

ELF3 = target: T5, ELF3 (Homo sapiens, UniProt P78545 1-371); settings: protein: recombinant; tags: N-terminal GST; dsDNA, one strand shown
T5 sequence: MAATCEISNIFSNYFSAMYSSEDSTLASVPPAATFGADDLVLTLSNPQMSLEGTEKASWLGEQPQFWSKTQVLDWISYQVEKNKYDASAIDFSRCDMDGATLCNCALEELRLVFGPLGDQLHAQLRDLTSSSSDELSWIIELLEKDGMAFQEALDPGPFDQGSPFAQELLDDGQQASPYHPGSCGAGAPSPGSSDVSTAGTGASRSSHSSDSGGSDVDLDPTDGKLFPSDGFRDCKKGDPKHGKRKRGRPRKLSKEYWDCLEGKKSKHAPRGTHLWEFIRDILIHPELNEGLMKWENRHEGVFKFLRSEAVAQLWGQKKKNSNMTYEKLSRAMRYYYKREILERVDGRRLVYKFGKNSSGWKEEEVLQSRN
Procedure, shortened: as §1

CRX = CRX (Homo sapiens, UniProt O43186 1-299); settings: protein: recombinant; tags: N-terminal GST; dsDNA, one strand shown
Procedure, shortened: as §1

ETV1 = ETV1 (Homo sapiens, UniProt P50549 1-477); settings: protein: recombinant; tags: N-terminal GST; dsDNA, one strand shown
Procedure, shortened: as §1

ERF = target: T6, ERF (Homo sapiens, UniProt P50548 1-548); settings: protein: recombinant; tags: N-terminal GST; dsDNA, one strand shown
T6 sequence: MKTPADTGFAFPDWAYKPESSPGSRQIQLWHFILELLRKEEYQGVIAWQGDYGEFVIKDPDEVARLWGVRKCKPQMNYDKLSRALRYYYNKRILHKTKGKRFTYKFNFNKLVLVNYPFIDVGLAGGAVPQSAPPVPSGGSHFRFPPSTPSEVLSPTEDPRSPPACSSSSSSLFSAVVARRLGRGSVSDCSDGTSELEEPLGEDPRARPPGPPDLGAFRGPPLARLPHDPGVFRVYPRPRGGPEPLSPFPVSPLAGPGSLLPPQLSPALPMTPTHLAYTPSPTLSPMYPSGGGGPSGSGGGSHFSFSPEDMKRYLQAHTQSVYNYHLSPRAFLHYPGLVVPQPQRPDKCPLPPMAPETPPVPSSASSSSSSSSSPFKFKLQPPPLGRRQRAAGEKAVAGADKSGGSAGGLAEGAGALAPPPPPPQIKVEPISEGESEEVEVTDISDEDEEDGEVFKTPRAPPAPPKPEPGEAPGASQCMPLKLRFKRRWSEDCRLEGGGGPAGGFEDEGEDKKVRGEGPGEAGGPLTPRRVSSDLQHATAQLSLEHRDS
Procedure, shortened: as §1

ETV3L = target: T7, ETV3L (Homo sapiens, UniProt Q6ZN32 1-361); settings: protein: recombinant; tags: N-terminal GST; dsDNA, one strand shown
T7 sequence: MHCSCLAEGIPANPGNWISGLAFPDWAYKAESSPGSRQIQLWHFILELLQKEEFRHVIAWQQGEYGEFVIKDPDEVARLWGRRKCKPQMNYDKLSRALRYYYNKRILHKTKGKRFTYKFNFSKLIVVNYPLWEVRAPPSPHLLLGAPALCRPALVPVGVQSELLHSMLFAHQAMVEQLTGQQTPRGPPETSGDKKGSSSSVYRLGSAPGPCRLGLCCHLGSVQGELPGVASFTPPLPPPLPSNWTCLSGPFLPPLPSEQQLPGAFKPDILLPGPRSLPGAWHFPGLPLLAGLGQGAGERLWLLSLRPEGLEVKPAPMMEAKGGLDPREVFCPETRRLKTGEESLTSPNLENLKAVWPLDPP
Procedure, shortened: as §1

ETS2 = target: T8, ETS2 (Homo sapiens, UniProt P15036 1-469); settings: protein: recombinant; tags: N-terminal GST; dsDNA, one strand shown
T8 sequence: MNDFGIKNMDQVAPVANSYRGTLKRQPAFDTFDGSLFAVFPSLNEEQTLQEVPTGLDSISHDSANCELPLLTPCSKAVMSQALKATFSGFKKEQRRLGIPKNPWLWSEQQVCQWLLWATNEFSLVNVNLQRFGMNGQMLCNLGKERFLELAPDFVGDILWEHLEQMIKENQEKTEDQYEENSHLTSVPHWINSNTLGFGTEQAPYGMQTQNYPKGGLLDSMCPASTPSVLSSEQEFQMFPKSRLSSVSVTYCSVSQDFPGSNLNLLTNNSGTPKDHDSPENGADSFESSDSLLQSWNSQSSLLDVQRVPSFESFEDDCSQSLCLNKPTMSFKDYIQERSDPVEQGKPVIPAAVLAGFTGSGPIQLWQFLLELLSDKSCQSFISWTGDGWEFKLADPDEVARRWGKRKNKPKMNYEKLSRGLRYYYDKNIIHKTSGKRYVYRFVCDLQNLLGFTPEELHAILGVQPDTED
Procedure, shortened: as §1

SPDEF = target: T9, SPDEF (Homo sapiens, UniProt O95238 1-335); settings: protein: recombinant; tags: N-terminal GST; dsDNA, one strand shown
T9 sequence: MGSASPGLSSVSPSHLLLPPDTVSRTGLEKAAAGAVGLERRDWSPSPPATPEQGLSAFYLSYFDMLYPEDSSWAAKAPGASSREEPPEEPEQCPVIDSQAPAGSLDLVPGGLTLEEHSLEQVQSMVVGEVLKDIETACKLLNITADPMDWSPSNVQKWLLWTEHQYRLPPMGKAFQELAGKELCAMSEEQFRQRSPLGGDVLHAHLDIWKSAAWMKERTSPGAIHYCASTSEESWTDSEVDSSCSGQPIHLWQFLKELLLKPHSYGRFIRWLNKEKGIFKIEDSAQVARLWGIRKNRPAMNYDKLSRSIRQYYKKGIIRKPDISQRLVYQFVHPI
Procedure, shortened: as §1

ETV7 = target: T10, ETV7 (Homo sapiens, UniProt Q9Y603 1-341); settings: protein: recombinant; tags: N-terminal GST; dsDNA, one strand shown
T10 sequence: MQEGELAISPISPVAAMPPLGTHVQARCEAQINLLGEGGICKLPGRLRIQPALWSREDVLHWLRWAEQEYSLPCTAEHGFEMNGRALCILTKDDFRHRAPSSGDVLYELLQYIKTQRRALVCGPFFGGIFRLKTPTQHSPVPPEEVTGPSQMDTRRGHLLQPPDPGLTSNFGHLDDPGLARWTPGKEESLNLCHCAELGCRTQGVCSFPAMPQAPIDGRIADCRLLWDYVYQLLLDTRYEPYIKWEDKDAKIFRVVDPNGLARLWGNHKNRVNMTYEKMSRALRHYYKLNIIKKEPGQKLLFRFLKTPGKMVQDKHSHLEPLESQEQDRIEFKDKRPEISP
Procedure, shortened: as §1

ELF5 = target: T11, ELF5 (Homo sapiens, UniProt Q9UKW6-2 1-255); settings: protein: recombinant; tags: N-terminal GST; dsDNA, one strand shown
T11 sequence: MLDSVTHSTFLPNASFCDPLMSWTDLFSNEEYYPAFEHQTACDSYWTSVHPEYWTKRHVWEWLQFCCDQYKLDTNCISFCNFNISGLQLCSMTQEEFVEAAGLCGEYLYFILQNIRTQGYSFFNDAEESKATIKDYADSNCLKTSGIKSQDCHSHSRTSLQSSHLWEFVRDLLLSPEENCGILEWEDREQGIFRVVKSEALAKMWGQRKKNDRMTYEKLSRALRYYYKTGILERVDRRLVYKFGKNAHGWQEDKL
Procedure, shortened: as §1

ETV3 = target: T12, ETV3 (Homo sapiens, UniProt P41162-2 1-143); settings: protein: recombinant; tags: N-terminal GST; dsDNA, one strand shown
T12 sequence: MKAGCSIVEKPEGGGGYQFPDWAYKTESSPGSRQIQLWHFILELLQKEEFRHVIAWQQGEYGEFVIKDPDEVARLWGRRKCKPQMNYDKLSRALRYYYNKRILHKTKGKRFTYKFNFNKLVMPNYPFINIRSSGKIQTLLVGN
Procedure, shortened: as §1

ETV6 = ETV6 (Homo sapiens, UniProt P41212 1-452); settings: protein: recombinant; tags: N-terminal GST; dsDNA, one strand shown
Procedure, shortened: as §1

CRX, sequence (O43186 whole entry): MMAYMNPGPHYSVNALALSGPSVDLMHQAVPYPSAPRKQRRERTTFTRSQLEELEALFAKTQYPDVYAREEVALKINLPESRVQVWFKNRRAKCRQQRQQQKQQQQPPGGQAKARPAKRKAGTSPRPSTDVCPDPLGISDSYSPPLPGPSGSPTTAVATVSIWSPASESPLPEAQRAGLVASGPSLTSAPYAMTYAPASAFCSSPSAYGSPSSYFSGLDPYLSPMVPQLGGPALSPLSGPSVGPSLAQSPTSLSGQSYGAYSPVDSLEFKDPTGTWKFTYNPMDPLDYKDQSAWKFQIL
ELF4, sequence (Q99607 whole entry): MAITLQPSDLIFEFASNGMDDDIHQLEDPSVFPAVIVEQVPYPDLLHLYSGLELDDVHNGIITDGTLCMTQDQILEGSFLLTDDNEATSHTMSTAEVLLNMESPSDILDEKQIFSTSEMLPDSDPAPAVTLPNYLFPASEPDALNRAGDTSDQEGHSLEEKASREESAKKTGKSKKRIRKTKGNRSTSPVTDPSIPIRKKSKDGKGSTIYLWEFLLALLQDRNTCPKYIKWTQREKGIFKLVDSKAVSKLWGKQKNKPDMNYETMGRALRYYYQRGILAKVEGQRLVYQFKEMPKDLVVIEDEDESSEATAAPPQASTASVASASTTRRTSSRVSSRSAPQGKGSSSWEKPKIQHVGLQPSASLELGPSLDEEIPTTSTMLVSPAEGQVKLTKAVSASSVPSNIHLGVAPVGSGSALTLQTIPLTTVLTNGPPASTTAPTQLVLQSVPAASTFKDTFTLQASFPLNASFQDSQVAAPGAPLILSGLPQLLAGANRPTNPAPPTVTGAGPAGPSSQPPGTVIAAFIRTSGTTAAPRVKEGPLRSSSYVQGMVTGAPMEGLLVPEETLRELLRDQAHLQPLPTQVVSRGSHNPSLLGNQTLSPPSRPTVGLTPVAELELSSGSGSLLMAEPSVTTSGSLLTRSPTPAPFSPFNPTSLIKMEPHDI
ETV1, sequence (P50549 whole entry): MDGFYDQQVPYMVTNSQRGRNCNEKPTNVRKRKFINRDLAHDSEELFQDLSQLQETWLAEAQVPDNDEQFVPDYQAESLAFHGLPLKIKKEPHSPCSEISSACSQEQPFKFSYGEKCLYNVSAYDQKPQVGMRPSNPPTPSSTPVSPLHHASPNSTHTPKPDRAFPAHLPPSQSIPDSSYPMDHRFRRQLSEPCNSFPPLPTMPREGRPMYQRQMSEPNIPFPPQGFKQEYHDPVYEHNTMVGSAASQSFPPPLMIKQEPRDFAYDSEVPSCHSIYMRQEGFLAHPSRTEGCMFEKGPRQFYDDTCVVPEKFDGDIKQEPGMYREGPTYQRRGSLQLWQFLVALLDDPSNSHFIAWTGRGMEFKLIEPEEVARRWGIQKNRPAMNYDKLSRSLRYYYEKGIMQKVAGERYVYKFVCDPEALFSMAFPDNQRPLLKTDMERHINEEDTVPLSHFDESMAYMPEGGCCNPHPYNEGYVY
ETV5, sequence (P41161 whole entry): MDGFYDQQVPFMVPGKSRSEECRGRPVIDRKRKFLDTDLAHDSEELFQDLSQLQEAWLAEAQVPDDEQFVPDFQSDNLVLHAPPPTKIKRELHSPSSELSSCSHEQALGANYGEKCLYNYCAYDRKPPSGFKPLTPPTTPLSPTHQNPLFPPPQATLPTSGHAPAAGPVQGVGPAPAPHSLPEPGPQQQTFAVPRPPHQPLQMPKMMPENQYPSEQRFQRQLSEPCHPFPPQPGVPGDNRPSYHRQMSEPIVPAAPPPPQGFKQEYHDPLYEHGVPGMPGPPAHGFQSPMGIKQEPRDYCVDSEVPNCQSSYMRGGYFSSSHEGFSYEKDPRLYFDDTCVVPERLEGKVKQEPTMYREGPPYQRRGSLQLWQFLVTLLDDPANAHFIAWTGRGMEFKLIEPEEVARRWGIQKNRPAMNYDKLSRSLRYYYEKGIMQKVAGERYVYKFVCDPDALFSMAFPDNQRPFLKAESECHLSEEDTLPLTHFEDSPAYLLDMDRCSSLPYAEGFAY
HSF1, sequence (Q00613 whole entry): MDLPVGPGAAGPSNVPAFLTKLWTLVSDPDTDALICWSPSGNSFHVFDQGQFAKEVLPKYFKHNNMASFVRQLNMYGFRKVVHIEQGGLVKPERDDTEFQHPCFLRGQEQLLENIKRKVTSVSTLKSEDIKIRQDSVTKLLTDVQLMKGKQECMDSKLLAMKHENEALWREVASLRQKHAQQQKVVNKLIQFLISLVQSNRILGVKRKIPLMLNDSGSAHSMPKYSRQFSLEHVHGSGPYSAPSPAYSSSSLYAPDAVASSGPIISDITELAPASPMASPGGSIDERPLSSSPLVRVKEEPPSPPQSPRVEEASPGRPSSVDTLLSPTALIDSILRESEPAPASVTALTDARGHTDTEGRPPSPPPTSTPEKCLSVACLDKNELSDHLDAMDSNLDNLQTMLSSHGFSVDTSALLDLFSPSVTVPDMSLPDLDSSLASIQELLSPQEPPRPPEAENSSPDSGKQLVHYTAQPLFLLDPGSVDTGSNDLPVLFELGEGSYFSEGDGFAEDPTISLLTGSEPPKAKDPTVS
ETV6, sequence (P41212 whole entry): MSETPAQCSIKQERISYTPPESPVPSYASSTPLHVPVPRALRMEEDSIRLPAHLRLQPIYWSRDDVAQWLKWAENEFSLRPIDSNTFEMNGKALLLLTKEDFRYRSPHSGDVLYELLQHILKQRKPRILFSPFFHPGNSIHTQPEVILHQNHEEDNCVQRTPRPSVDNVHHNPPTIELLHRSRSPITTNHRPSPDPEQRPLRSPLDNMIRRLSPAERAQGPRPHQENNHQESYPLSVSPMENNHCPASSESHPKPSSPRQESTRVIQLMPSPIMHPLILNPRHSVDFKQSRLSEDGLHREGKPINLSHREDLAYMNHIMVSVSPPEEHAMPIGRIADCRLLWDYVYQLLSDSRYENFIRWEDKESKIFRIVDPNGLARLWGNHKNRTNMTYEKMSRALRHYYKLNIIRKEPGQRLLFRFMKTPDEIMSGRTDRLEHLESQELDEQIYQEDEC

Sequence	binding signal (FEV)	binding signal (ETV5)	binding signal (HSF1)	binding signal (SPIC)	binding signal (ELF4)	binding signal (ELK4)	binding signal (ETV2)	binding signal (ELF3)	binding signal (CRX)	binding signal (ETV1)	binding signal (ERF)	binding signal (ETV3L)	binding signal (ETS2)	binding signal (SPDEF)	binding signal (ETV7)	binding signal (ELF5)	binding signal (ETV3)	binding signal (ETV6)
TACGAA	1.29 fold enrichment (6-mer frequency, TF over GST control)	1.21 fold enrichment (6-mer frequency, TF over GST control)	1.38 fold enrichment (6-mer frequency, TF over GST control)	1.11 fold enrichment (6-mer frequency, TF over GST control)	1.31 fold enrichment (6-mer frequency, TF over GST control)	1.23 fold enrichment (6-mer frequency, TF over GST control)	1.16 fold enrichment (6-mer frequency, TF over GST control)	1.25 fold enrichment (6-mer frequency, TF over GST control)	1.32 fold enrichment (6-mer frequency, TF over GST control)	1.24 fold enrichment (6-mer frequency, TF over GST control)	1.28 fold enrichment (6-mer frequency, TF over GST control)	1.27 fold enrichment (6-mer frequency, TF over GST control)	1.18 fold enrichment (6-mer frequency, TF over GST control)	1.18 fold enrichment (6-mer frequency, TF over GST control)	1.31 fold enrichment (6-mer frequency, TF over GST control)	1.2 fold enrichment (6-mer frequency, TF over GST control)	1.19 fold enrichment (6-mer frequency, TF over GST control)	1.18 fold enrichment (6-mer frequency, TF over GST control)
ACGCCT	1.17 fold enrichment (6-mer frequency, TF over GST control)	1.2 fold enrichment (6-mer frequency, TF over GST control)	1.15 fold enrichment (6-mer frequency, TF over GST control)	1.25 fold enrichment (6-mer frequency, TF over GST control)	1.21 fold enrichment (6-mer frequency, TF over GST control)	1.09 fold enrichment (6-mer frequency, TF over GST control)	1.29 fold enrichment (6-mer frequency, TF over GST control)	1.12 fold enrichment (6-mer frequency, TF over GST control)	1.08 fold enrichment (6-mer frequency, TF over GST control)	1.05 fold enrichment (6-mer frequency, TF over GST control)	1.15 fold enrichment (6-mer frequency, TF over GST control)	1.31 fold enrichment (6-mer frequency, TF over GST control)	1.17 fold enrichment (6-mer frequency, TF over GST control)	1.12 fold enrichment (6-mer frequency, TF over GST control)	1.01 fold enrichment (6-mer frequency, TF over GST control)	1.09 fold enrichment (6-mer frequency, TF over GST control)	1.19 fold enrichment (6-mer frequency, TF over GST control)	1.3 fold enrichment (6-mer frequency, TF over GST control)
